Results on 36 molecules are retold here after article PMC5540273 (PLoS ONE, 2017).
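Also: KINOMEscan kinase panel screen.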

This assay deals with PAK4. Particulars: concentration: 1 μM, replicates: in singlicate; n = 1.
`FC(F)(F)c1ccc(/C=C/c2cncnc2Nc2ccc3[nH]c(Cc4ccccc4)nc3c2)cc1` [GW709199]: the “%Inh” value is reported as 0%.
With `COc1ccc(Nc2nccc(NCCNC(=O)c3cc4ccccc4s3)n2)cc1` [GSK1379896] the figure was 0%; with `Cl.Cl.NCC(NCc1ccc(-c2ccnc3[nH]ccc23)s1)c1ccccc1` (stereo not drawn) [GSK1321565], 0%; with `O=C(Nc1cccc(-c2nn3ncccc3c2-c2ccnc(Nc3ccccc3)n2)c1)c1c(F)cccc1F` [GSK198271], 0%.
For `Cn1cc(-c2ccc3c(c2)CCN3C(=O)Cc2cccc(F)c2)c2c(N)ncnc21` [GSK2603358], the “%Inh” value is 0%.
Take `Nc1ncc(-c2cccnc2)c2scc(-c3ccc4c(c3)CCN4C(=O)Cc3ccccc3)c12` [GSK683281]: the “%Inh” value was 18%.
As for `COC(=O)Nc1nc2cc(Oc3ccc(NC(=O)Nc4cc(C(F)(F)F)ccc4F)cn3)ccc2[nH]1.Cl.Cl` [GW681170], the “%Inh” value is 0%.
As for `CCn1c(-c2nonc2N)nc2c(C#CC(C)(C)O)nc(OC[C@H](N)c3ccccc3)cc21` [GSK943949], the “%Inh” value came out at 94.6%.
With `COc1ccc(Nc2nccc(N3CCC(NC(=O)Nc4cccc(OC)c4)C3)n2)cc1` (stereo not drawn) [GSK1379742] the figure was 0%; with `O=C(Nc1cccc(Oc2ccc3nc(NC(=O)C4CC4)cn3n2)c1)c1ccccc1C(F)(F)F`, 0%; with `Fc1ccc(-c2ncn(C3CCNCC3)c2-c2ccnc(Oc3ccc(-c4ccccc4)cc3)n2)cc1` [SB-245391], 14%.
In the case of `CC(=O)Nc1nc2cnc(Nc3cc(NC(=O)c4cccc(C5(C#N)CC5)c4Cl)ccc3C)nc2s1`, the “%Inh” value is 7%.
With `Clc1ccc(-c2nn3ncccc3c2-c2ccnc(Nc3ccc4c(c3)OCCO4)n2)cc1` [GW829116], the “%Inh” value stood at 0%.
In the case of `O=C(Nc1ccccc1F)NC1CCN(c2ccnc(Nc3ccc(F)cc3)n2)CC1` [GSK1379800] it was 0%; in that of `c1ccc(-c2cnc3nccnn23)cc1` [AH20685], 0%.
Consider `COc1cc2c(cc1OCCN1CCNCC1)ncc1c3ccc(C#N)cc3[nH]c21`, for which the “%Inh” value turned out to be 0%.
With `COc1cccc(C2=C(Nc3ccc(Cl)c(C(=O)O)c3)C(=O)NC2=O)c1` [SB-390769] the figure was 0%.
As to `O=C(O)C(F)(F)F.O=C(O)C(F)(F)F.O=c1[nH]ccc2nc(N[C@@H]3CCCNC3)nc(Nc3ccc(S(=O)(=O)N4CCOCC4)cc3)c12` [GSK2177277], the “%Inh” value is recorded as 99.6%.
With `COc1cccc(NC(=O)NC2CCN(c3ccnc(Nc4cc(OC)c(OC)c(OC)c4)n3)C2)c1` (stereo not drawn) [GSK1379763] the figure was 0%.
With `O=c1[nH]cc(-c2ccc(N3CCOCC3)cc2)c2sc(-c3cn[nH]c3)cc12` [GSK2276055] the figure was 0%; with `Nc1ncc(-c2ccc3nccc(-c4ccncc4)c3c2)cc1S(=O)(=O)N1CCOCC1` [GSK1627798], 0%; with `Cl.c1ccc(-c2ccc3c(Nc4ccc5[nH]ncc5c4)ccnc3c2)nc1` [GW440137], 0%.
As for `Cc1ccc(C)c(NC(=O)NC2CCN(c3ccnc(Nc4ccc(F)cc4)n3)C2)c1` (stereo not drawn) [GSK1379720], the “%Inh” value is on record as 0%.
With `Cl.Cl.NCC(NC(=O)c1cc(-c2ccccc2)c(-c2ccnc3[nH]ccc23)s1)c1ccccc1` (stereo not drawn) [GSK1321561] the figure was 0%; with `Cc1occc1-c1ncc(OC[C@@H](N)Cc2c[nH]c3ccccc23)cc1-c1ccc2[nH]nc(C)c2c1.O=C(O)C(F)(F)F` [GSK682037], 2%; with `CN(c1ccc(NC(=O)Nc2cc(C(F)(F)F)ccc2F)cc1)c1ccnc(Nc2ccc(S(N)(=O)=O)cc2)n1` [GW809893], 2%.
In the case of `CC(C)c1nc(-c2cccc(NS(=O)(=O)c3c(F)cccc3F)c2F)c(-c2ccnc(Nc3ccc(N4CCOCC4)nc3)n2)s1` [GSK2008607], the “%Inh” value stood at 0%.
For `Cc1cccc(Nc2nc(N[C@H]3CCNC3)ncc2C(N)=O)c1.Cl` [GSK2197149], the “%Inh” value is given as 95.8%.
In the case of `COc1cccc(C(=O)Nc2cccc(Oc3ccc4nc(NC(=O)C5CC5)cn4n3)c2)c1` it was 18%.
Regarding `Cl.c1ccc(-c2ccc3c(Nc4ccc5[nH]ccc5c4)ccnc3c2)nc1` [GW440138], the “%Inh” value worked out at 0%.
In the case of `CC(=O)N1CCN(c2ccc(Nc3nccc(-c4sc(C(C)C)nc4-c4cccc(NS(=O)(=O)c5cccc(Cl)c5)c4)n3)cn2)CC1` [GSK1660437] it was 0%; in that of `O=C(Nc1cccc(-c2nn3ccccc3c2-c2ccnc(Nc3cccc(C(F)(F)F)c3)n2)c1)c1c(F)cccc1F` [GSK292658], 0%; in that of `O=C(NC1CCN(c2ccnc(Nc3ccc(F)cc3)n2)C1)c1cc2ccccc2s1` (stereo not drawn) [GSK1379716], 0%.
Turning to `COc1cc(Nc2nccc(-c3c(-c4cccc(NC(=O)c5c(F)cccc5F)c4)nn4ncccc34)n2)cc(OC)c1OC` [GSK327238], the “%Inh” value is 0%.
`COc1cccc(-c2ccc3c(NC(=O)C4CC4)n[nH]c3n2)c1` [SB-710903]: the “%Inh” value worked out at 0%.
Consider `Cn1cc(-c2ccc3c(c2)CCN3C(=O)Cc2cccc(Cl)c2)c2c(N)ncnc21` [GSK2606590], for which the “%Inh” value was determined as 0%.
